# Results: PubChem BioAssay (NCI)
# This is part of a sample that, as a whole, favours compounds with a hit. Of some 83,000 tested, about 20% had one in any assay.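 How to read the values: 0–100, growth inhibition (40 = 60% inhibited); 0, no net growth; -100 to 0, cell death (-40 = 40% of starting cells died; -100 = all dead).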 Unmarked numbers belong to inactive results. The source made the active and inactive calls. The calls were made as follows: active = growth percent below 10; inactive = the rest.
# Tests used:
# Assay in all cases: NCI-60 one-dose screen, 48 h (100 = growth as untreated, 0 = no growth, -100 = all killed)
# Settings in all cases: 10 µM
# [1] = test system: RPMI-8226 leukemia
# [2] = test system: OVCAR-8 ovarian
# [3] = test system: OVCAR-5 ovarian
# [4] = test system: OVCAR-4 ovarian
# [5] = test system: SK-OV-3 ovarian
# [6] = test system: IGROV1 ovarian
# [7] = test system: OVCAR-3 ovarian
# [8] = test system: HS 578T breast
# [9] = test system: NCI/ADR-RES ovarian
# [10] = test system: T-47D breast
# [11] = test system: BT-549 breast
# [12] = test system: MDA-MB-435 melanoma
# [13] = test system: SW-620 colon
# [14] = test system: MCF7 breast
# [15] = test system: HCT-116 colon
# [16] = test system: HCC-2998 colon
# [17] = test system: KM12 colon
Structure (SMILES),growth [1],growth [2],growth [3],growth [4],growth [5] [%],growth [6],growth [7],growth [8],growth [9],growth [10],growth [11],growth [12],growth [13],growth [14],growth [15],growth [16],growth [17]
O=C(N/N=C/c1ccccc1O)C(O)(c1ccccc1)c1ccccc1,62%,60.1%,73.9%,26.7%,66.9,43.7%,8.52% (active),74%,35.9%,48.1%,70.3%,65.2%,51.1%,50.7%,8.42% (active),76.3%,53.7%
O=C(O)CCCCSc1ncnc2nc[nH]c12,108%,98.3%,102%,116%,92.9,97.5%,100%,122%,107%,97.2%,106%,99.3%,109%,99.2%,103%,108%,102%
Cc1ccc(-c2n[nH]c(=O)c3noc(-c4ccc(C)cc4)c23)cc1,11.8%,43.3%,66.2%,59.4%,21.4,53.5%,-13.3% (active),21.9%,32.5%,28.6%,38.3%,-13.3% (active),28%,20.2%,32.2%,70.3%,35.9%
COc1ccc2c(c1)O/C(=C\c1ccc([N+](=O)[O-])s1)C2=O,1.62% (active),0.767% (active),61.4%,-32.2% (active),60.2,-29.4% (active),-30.5% (active),18.3%,54.5%,16%,7.31% (active),51.7%,-56.3% (active),21.4%,-23.4% (active),11.9%,5.98% (active)
COc1ccc(S(=O)(=O)Nc2c(/C=C\c3cc(OC)c(OC)c(OC)c3)ccc(OC)c2O)cc1,7.59% (active),-0.813% (active),29.5%,53%,18.5,33.2%,-8.9% (active),-8.12% (active),-2.42% (active),82.2%,40.6%,-39.4% (active),23.4%,10.9%,-6.66% (active),13.3%,-4.97% (active)
O=C(Nc1ccccc1)Nc1cccc(-n2cc(-c3ccncc3)c(-c3ccc(O)c(Cl)c3)n2)c1,9.53% (active),42.7%,91.1%,72.8%,58.6,89.7%,73.8%,40%,83.2%,44.6%,67.1%,52.4%,50.8%,32.5%,41.2%,44.2%,32.6%
O=C1/C(=C/c2ccc([N+](=O)[O-])o2)Oc2ccccc21,-0.688% (active),2.87% (active),8.57% (active),-68.6% (active),84,-22.7% (active),-69.7% (active),57.3%,14.8%,8.17% (active),-51.3% (active),-70.9% (active),-77.6% (active),7.13% (active),-56% (active),-1.7% (active),48.3%
O=C(Nc1cccc(-n2cc(-c3ccncc3)c(-c3ccc(O)c(Cl)c3)n2)c1)c1cccc(C(F)(F)F)c1,13.4%,18.4%,89.4%,51.2%,71.2,51.6%,45.1%,41.2%,35.1%,15%,43.9%,33.7%,26.1%,13.9%,21.7%,25.7%,20.2%
Cc1cc(Cl)nc(N(CCCNc2ccnc3cc(Cl)ccc23)Cc2cccs2)n1,-48.5% (active),7.5% (active),31.8%,11%,46.3,6.77% (active),25.9%,48.6%,0.179% (active),-2.57% (active),24.7%,3.55% (active),11.8%,10.7%,3.08% (active),0.165% (active),12.8%
CN(C)N=Nc1nn(C(=O)Nc2ccc(Cc3ccccc3)cc2)c2ccccc12,47.5%,48.8%,71%,52.1%,102,84.8%,45.7%,100%,46.6%,24.3%,75%,48.5%,34.4%,21.1%,62.1%,10.1%,12.9%
